For assay [1], the system named is Plasmodium falciparum Sir2 (PF13_0152, Sir2A). Description: Plasmodium falciparum Sir2A binding compounds – biochemical, small-molecule microarray, 635 nm fluorescence, primary screen (AID 1098).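 Also: score merges spot fluorescence intensity with its signal-to-noise ratio.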 The settings on record: fluorescence 635 nm, higher = more signal.
The nature of assay [2]: probe aDKK1 binding to arrayed compounds – biochemical, biotinylated probe, 635/667 nm fluorescence, primary screen (AID 1099).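 Also: score merges 667nm spot fluorescence with signal to noise across triplicate slides.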 The settings on record: small-molecule microarray, higher = more signal.
Assay [3] in a line: probe aCHRDL2 binding to arrayed compounds – biochemical, biotinylated probe, 635/667 nm fluorescence, primary screen (AID 1100). As to conditions: small-molecule microarray, higher = more signal.
The nature of assay [4]: change in splice reporter luminescence, either direction, cell-based, HEK293, spliceosome inhibition project, primary screen (AID 1101).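 Also: HEK293 cells carrying a splicing-competent luciferase reporter gene; test concentration not given here.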 As to conditions: HEK293 splicing luciferase reporter, 24 h, higher = more signal, called active from +8 up or from −8 down. (In general: Reporter assays use an easily measured gene product as a stand-in for the process of interest.)
Assay [5] deals with Fibroblast growth factor 10 (Homo sapiens) (UniProt O15520). Kind of assay: compounds binding fibroblast growth factor 10 – biochemical, small-molecule microarray, 635 nm fluorescence, primary screen (AID 1102). As to conditions: FGF10 binding, fluorescence 635 nm, higher = more signal.
Sequence of Fibroblast growth factor 10 (Homo sapiens) (O15520 whole entry, looked up): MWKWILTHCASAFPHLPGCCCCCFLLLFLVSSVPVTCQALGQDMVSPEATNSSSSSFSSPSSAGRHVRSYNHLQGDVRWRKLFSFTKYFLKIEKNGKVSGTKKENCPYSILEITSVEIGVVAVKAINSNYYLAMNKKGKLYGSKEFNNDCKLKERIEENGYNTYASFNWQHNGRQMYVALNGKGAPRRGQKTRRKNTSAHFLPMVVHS
For assay [6], the system named is glycogen synthase kinase-3 (GSK3A per assay name; protocol says GSK3B). Description: compounds binding glycogen synthase kinase-3 – biochemical, small-molecule microarray, 635 nm fluorescence, GSK3A, primary screen (AID 1103). Also: the record names both GSK3A and GSK3B. As to conditions: fluorescence 635 nm, higher = more signal.
In assay [7] the target is Epidermal growth factor receptor (Homo sapiens) (UniProt P00533). Description: compounds binding epidermal growth factor receptor – biochemical, small-molecule microarray, 635 nm fluorescence, primary screen (AID 1104).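 Also: score merges 667 nm emission intensity with spot signal to noise over triplicate slides.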 The settings on record: EGFR binding, higher = more signal.
Sequence of Epidermal growth factor receptor (Homo sapiens) (P00533 whole entry, looked up): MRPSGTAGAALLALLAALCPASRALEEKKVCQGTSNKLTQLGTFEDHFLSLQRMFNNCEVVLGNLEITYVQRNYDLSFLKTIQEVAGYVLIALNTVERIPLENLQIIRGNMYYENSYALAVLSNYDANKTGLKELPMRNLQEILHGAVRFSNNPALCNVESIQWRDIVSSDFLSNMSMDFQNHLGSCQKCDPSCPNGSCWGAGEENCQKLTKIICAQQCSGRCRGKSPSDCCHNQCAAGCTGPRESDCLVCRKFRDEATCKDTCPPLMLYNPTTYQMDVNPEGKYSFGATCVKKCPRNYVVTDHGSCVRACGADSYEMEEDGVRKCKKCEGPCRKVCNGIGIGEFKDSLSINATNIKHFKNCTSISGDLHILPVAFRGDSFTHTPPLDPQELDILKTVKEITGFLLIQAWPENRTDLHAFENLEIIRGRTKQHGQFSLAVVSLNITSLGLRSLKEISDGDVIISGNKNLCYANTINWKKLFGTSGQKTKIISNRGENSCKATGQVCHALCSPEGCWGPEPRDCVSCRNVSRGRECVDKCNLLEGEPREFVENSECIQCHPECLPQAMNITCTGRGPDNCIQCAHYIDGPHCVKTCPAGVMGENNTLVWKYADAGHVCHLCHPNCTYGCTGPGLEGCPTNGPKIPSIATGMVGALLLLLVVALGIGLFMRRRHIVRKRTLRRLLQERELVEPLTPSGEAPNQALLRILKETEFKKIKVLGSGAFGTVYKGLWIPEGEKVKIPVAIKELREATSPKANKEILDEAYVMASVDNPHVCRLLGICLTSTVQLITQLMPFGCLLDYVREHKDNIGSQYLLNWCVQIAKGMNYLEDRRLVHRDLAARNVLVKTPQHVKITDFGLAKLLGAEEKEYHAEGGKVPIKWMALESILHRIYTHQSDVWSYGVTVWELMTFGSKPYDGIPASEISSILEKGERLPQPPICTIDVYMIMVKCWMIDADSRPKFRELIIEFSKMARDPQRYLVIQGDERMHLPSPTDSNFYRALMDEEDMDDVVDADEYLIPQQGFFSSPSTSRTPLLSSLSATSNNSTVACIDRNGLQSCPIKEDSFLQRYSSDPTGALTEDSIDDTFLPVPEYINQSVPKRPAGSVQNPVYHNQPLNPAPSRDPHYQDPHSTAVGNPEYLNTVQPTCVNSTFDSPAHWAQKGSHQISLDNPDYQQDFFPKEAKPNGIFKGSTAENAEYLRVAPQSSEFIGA
The target of assay [8] is Follistatin-related protein 3 (Homo sapiens) (UniProt O95633). Description: compounds binding follistatin-related protein 3 – biochemical, small-molecule microarray, 635 nm fluorescence, primary screen (AID 1105).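 Also: score merges emission near 667 nm and signal to noise per printed spot across three slides.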 As to conditions: FSTL3 binding, higher = more signal.
Sequence of Follistatin-related protein 3 (Homo sapiens) (O95633 whole entry, looked up): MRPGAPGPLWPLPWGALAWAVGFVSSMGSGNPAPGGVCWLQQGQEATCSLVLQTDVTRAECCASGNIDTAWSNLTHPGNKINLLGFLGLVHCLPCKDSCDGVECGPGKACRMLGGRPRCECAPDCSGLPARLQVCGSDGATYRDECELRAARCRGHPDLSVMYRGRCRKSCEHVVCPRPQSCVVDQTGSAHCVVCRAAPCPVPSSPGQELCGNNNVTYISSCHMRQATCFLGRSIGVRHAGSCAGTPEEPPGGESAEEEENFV
The target in assay [9] is Dickkopf-related protein 1 (Homo sapiens) (UniProt O94907). Description: small molecules binding DKK1 protein – biochemical, small-molecule microarray, 635 nm fluorescence scan, primary screen (AID 1106).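 Also: score merges emission near 667 nm with signal to noise over three replicate slides.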 The settings on record: higher = more signal.
Sequence of Dickkopf-related protein 1 (Homo sapiens) (O94907 whole entry, looked up): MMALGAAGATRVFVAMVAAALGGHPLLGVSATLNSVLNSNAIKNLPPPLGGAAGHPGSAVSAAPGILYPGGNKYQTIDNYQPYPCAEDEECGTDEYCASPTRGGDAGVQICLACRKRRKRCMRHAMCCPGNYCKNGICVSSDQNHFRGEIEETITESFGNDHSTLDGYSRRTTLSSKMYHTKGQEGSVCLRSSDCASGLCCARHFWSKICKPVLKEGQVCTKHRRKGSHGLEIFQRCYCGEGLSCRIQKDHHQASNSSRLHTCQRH
In assay [10] the test system is Inhibin beta A chain (activin A). Description: small molecules binding activin A – biochemical, small-molecule microarray, 635 nm fluorescence scan, primary screen (AID 1107).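 Also: mouse activin A protein probed at 4.33 µg/mL on printed slides; score merges bound-protein fluorescence near 667 nm with spot signal-to-noise.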 The settings on record: INHBA, higher = more signal.
Assay [11] deals with Human papillomavirus type 1a protein E7 (residues 44-93). Kind of assay: small molecules binding HPV E7 44-93 – biochemical, small-molecule microarray, residues 44-93, 635 nm fluorescence, primary screen (AID 1108).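 Also: E7 fragment applied at 1 µg/mL in TBST for 1 h at 4 C; score combines spot fluorescence with its signal to noise ratio.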 As to conditions: fluorescence 635 nm, higher = more signal.
Assay [12] can be described thus: hepatitis C replication reporter changes, two-sided – Huh7 cells, luciferase reporter, HCV replication inhibitor project, primary screen (AID 1109).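 Also: huh7 hepatoma cells harbouring a luciferase neomycin HCV replicon reporter; luciferase luminescence as measure of HCV replicon replication; test concentration not given here.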 The settings on record: Huh7 HCV replicon luciferase reporter, 48 h; higher = more signal.
In assay [13] the target is Left-right determination factor 2 (Homo sapiens) (UniProt O00292). Kind of assay: small molecules binding LEFTY2 protein – biochemical, small-molecule microarray, 635 nm fluorescence scan, primary screen (AID 1110). The settings on record: higher = more signal.
Sequence of Left-right determination factor 2 (Homo sapiens) (O00292 whole entry, looked up): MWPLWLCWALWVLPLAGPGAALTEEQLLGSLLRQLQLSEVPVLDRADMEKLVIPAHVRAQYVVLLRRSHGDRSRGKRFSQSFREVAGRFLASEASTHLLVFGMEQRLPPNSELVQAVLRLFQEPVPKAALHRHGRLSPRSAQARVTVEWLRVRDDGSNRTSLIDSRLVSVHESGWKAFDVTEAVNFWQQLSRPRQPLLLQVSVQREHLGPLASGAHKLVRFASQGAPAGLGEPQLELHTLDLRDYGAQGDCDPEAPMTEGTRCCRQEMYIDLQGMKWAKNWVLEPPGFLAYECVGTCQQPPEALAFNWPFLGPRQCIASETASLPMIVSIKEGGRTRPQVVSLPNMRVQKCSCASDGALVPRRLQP
Assay [14] deals with Calmodulin-1 (Homo sapiens) (UniProt P0DP23). Description: small molecules binding calmodulin-1 with EGTA – biochemical, small-molecule microarray, Cy5-labelled CALM1, profiling panel (AID 1111).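 Also: labelled calmodulin applied in Tris saline Tween buffer holding calcium plus EGTA and DTT.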 The settings on record: Cy5-CALM1 binding fluorescence, higher = more signal.
For assay [15] the target is unchanged. Kind of assay: small molecules binding Ca-loaded calmodulin-1 – biochemical, small-molecule microarray, Cy5-labelled CALM1, plus calcium, artefact control for SMM control-protein annotation, profiling panel (AID 1112).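 Also: score merges spot fluorescence with signal to noise from triplicate slides.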 As to conditions: Cy5-CALM1 binding fluorescence, higher = more signal.
The nature of assay [16]: probe aWnt5a binding to arrayed compounds – biochemical, biotinylated probe, 635/667 nm fluorescence, primary screen (AID 1113).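 Also: score merges 667 nm fluorescence intensity with signal-to-noise per printed feature.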 As to conditions: small-molecule microarray, higher = more signal.
Assay [17] in a line: probe aShh binding to arrayed compounds – biochemical, biotinylated probe, 635/667 nm fluorescence, primary screen (AID 1114).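 Also: probe is biotin-labelled aShh protein from a stem cell growth factor screen; measures binding of labelled protein to compounds printed on the slide; score merges feature fluorescence at 667 nm with signal-to-noise.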 As to conditions: small-molecule microarray, higher = more signal.
Assay [18] is described as follows: probe aNog binding to arrayed compounds – biochemical, biotinylated probe, 635/667 nm fluorescence, primary screen (AID 1115).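 Also: probe is biotinylated aNog protein used at 0.15 µg/mL for 1 h at 4 C; z-score combines 667 nm fluorescence of each spot with its signal to noise.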 The settings on record: small-molecule microarray, higher = more signal.
For assay [19], the target named is Torsin-1A-interacting protein 1 (Homo sapiens) (UniProt Q5JTV8). Kind of assay: compound microarray binding of lysate hLAP1 – cell lysate, small-molecule microarray, COS7 lysate, 635/667 nm fluorescence, primary screen (AID 1116). As to conditions: 635 nm fluorescence, higher = more signal.
Sequence of Torsin-1A-interacting protein 1 (Homo sapiens) (Q5JTV8 whole entry, looked up): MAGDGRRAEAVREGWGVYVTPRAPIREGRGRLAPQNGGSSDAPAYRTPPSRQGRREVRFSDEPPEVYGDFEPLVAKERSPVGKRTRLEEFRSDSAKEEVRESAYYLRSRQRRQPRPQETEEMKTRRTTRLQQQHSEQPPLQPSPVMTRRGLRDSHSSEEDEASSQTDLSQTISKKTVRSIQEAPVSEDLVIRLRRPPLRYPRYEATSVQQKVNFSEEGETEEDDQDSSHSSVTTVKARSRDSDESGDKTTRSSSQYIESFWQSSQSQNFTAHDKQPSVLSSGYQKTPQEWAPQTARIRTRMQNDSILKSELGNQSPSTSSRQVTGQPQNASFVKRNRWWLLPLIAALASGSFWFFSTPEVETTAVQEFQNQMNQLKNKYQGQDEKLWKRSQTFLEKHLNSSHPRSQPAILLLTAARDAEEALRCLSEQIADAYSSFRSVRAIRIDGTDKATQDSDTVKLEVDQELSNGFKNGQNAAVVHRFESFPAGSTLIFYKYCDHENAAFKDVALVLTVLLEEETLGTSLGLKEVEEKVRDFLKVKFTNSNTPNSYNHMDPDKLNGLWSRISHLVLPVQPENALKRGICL
Assay [20] addresses Alpha-bungarotoxin (Bungarus multicinctus) (UniProt P60615). Kind of assay: compounds binding labelled alpha-BTX control protein – biochemical, small-molecule microarray, Alexa647 label, 635/667 nm fluorescence, artefact control for SMM control protein annotation, profiling panel (AID 1117). As to conditions: alpha-BTX-A647 binding fluorescence, higher = more signal.

The source made the active and inactive calls.

Sequence of Alpha-bungarotoxin (Bungarus multicinctus) (P60615 whole entry, looked up): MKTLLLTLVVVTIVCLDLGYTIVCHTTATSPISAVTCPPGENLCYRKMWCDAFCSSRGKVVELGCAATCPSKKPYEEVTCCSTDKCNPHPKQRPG

`C[N+](C)(C)CCCC[C@@H]1NC(=O)[C@H]2C[C@@H](C(=O)NCCCCCN)[C@@H](c3cccc(OCCO)c3)N2C1=O`: the composite z-score in assay [1] was 1.19; in [2], 1.23; in assay [3], 1.02; in [5], 0.837; in assay [6] it was 0.985; in [7] it was -0.0784. The composite z-score in assay [8] is 0.564; in assay [9], 0.044; in [10], 1.63; in assay [11], 1.2; in assay [13], -1.17; in assay [14], 1.3. The composite z-score in assay [15] is 0.767; in [16], 0.133; in assay [17], 0.302; in assay [18] it was 0.708; in assay [19] it was 1.91; in [20], 2.15. Moreover, the values for the z-score in assay [4] and in [12] were -1.82 (inactive) and -0.295, respectively.

For `O=C1c2ccccc2[C@](Cc2ccccc2I)(C(=O)O)[C@H](c2ccc(CO)cc2)N1Cc1ccccc1Cl`, the composite z-score in assay [1] was 0.96; in [2] it was 0.815; in assay [3] it was 1.06; in assay [5], 0.235; in assay [6], -0.0679; in assay [7], -0.197. For the same compound, the composite z-score in assay [8] was 0.521; in assay [9] it was 0.697; in [10], 0.623; in assay [11], 1.15; in [13] it was -0.0287; in assay [14] it was 1.56. The composite z-score was 0.586 in assay [15]; -0.163 in [16]; -0.189 in assay [17]; 0.195 in [18]; 0.957 in assay [19]; 2.29 in assay [20]. Further, the z-score in [4] was 0.0252 (inactive); in [12] it was -0.219.

As to `C=C(C(=O)CC[C@@H](OC(C)=O)c1ccccc1OCCO)C(C)C`, the composite z-score was 0.967 in assay [1]; -0.416 in [2]; -0.0909 in assay [3]; 1.14 in [5]; -0.465 in [6]; -0.847 in assay [7]. Further, the composite z-score was -0.406 in [8]; 0.108 in assay [9]; 0.959 in assay [10]; -0.512 in assay [11]; -0.325 in assay [13]; -0.942 in assay [14]. For the same compound, the composite z-score in assay [15] was -1.21; in assay [16], -0.202; in [17], -0.153; in [18], -0.0783; in assay [19], 0.495; in [20], -0.175. For the same compound, the z-score in assay [4] is -1.41 (inactive); in [12] it was -3.88.

Consider `COc1ccc([Si](C)(C)[C@@H]2[C@@H](CC(=O)N3CCC[C@H]3CO)O[C@]3(C(=O)N(Cc4ccc(N5CCC5=O)cc4)c4ccccc43)[C@H]2C)cc1`, for which the composite z-score worked out at 1.22 in assay [1]; 0.123 in [2]; 0.0655 in assay [3]; 0.61 in [5]; 0.398 in assay [6]; 0.35 in assay [7]. In addition, the composite z-score in assay [8] was found to be 0.489; in [9] it was 0.33; in assay [10] it was 0.194; in assay [11], 0.196; in [13], 0.499; in assay [14], 0.593. Besides, the composite z-score in [15] was 0.343; in [16], -0.124; in assay [17], 0.257; in assay [18], 0.241; in assay [19] it was 0.303; in assay [20] it was 0.428. Also, the z-score is -0.473 (inactive) in assay [4] and -1.96 in assay [12].

As for `COC(=O)c1c2oc(c1C(=O)OC)C(=O)N[C@@H](C(C)C)Cn1nncc1C1(CCCCC1)NC(=O)N[C@H](CO)CC2`, the composite z-score is 1.54 in assay [1]; -0.212 in assay [2]; 0.0273 in assay [3]; -0.0613 in assay [5]; -0.96 in assay [6]; -0.193 in [7]. The composite z-score in assay [8] is -0.232; in assay [9] it was -0.074; in [10] it was 0.31; in assay [11], -0.683; in assay [13] it was -0.0834; in [14], 0.401. The composite z-score in assay [15] is -0.102; in assay [16] it was -0.148; in [17], 0.0899; in assay [18] it was -0.0207; in assay [19], 0.368; in assay [20], 1.29. In addition, the z-score was -1.44 (inactive) in assay [4] and 0.862 in assay [12].

The values are drawn from PubChem BioAssay.
